Measurements taken from PubChem BioAssay (NCATS).
Records with an inconclusive call do not appear. Calls of active or inactive are those of the source. Unless noted, calls come from the whole dose curve; as a rule, active = well fitted curve in either direction with a large enough effect (not every such curve was filed as active); inconclusive = small, poorly fitted or top-dose-only effect, or another doubt; inactive = flat fitted curve, though single readings scatter.

Experiments:
[1] = target: Lysosomal acid glucosylceramidase (Homo sapiens) (UniProt P04062); test: Glucocerebrosidase-p2 (AID 348; in the data active = potency below about 10 µM; note: potency is the fitted concentration of half-maximal effect); settings: purified GBA, blue fluorogenic substrate, 40 min
Procedure, shortened: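 Compounds titrated from 0.6 nM upwards against 0.2 nM enzyme in pH 5.9 citric acid/KH2PO4, taurocholate, tween-20; blue fluorogenic substrate 80 uM, 40 min room temperature, stopped and read Ex 365/Em 440 for AC50.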

[2] = AP1 Signaling Pathway (AID 357); settings: ME-180 AP-1-bla reporter, EGF-induced, beta-lactamase ratio, 5 h; at 7.69 µM (top of the series) unless noted; note: % is set by controls: 0 for no effect and ±100 for the full control effect
Procedure, shortened: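 AP-1-bla ME-180 cells with beta-lactamase reporter under AP-1 response element, stimulated with EC50 EGF; compounds titrated, 5 hours at 37 degrees Celsius. CCF4 read at 460/530 nm ratio; positive and negative modulators judged by AC50.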

[3] = target: Cytochrome P450 1A2 (Homo sapiens) (UniProt P05177); test: p450-cyp1a2 (AID 410; calls by dose curve; note: potency is the fitted concentration of half-maximal effect;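 for activity change, negative = inhibition: -100% = full effect of reference inhibitor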); settings: recombinant CYP1A2, luciferin-ME demethylation, luminescence; series mostly up to 57 µM
Procedure, shortened: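 Human CYP1A2 (20nM) demethylated Luciferin-ME at its Km (100uM) in 100mM KPO4. After 10 min compound preincubation, NADPH regeneration ran the reaction 60 min at room temperature. Luciferin was read by luminescence, normalized to 57 uM furafylline.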

[4] = NFAT Signaling Pathway (AID 444); settings: Jurkat NFAT-bla M1, carbachol, beta-lactamase ratio, 5 h; at 7.69 µM (top of the series) unless noted;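 note: carbachol stimulus at about its EC50 of 1 µM final; % is set by controls: 0 for no effect and ±100 for the full control effect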
Procedure, shortened: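 Jurkat cells with NFAT-driven β-lactamase reporter and co-expressed M1 receptor, stimulated with carbachol (final 1 uM, ~EC50), compound titration, 5 h at 37 °C. CCF4 loaded 1 h at RT; 460/530 nm ratio gave %activity and AC50.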

[5] = Stat Signaling Pathway (AID 446); settings: ME-180 SIE beta-lactamase reporter, IL-6 stimulated, 5 h; at 7.69 µM (top of the series) unless noted;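 note: ME-180 cervical cancer cells given 40 pM IL-6 alongside compound; SIE-controlled beta-lactamase reporter measured as 460/530 nm FRET emission ratio; % is set by controls: 0 for no effect and ±100 for the full control effect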
Procedure, shortened: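 Screening format detects activators and inhibitors alike: ME-180 SIE-bla cells stimulated at 40 pM IL-6 for 5 hrs with compound, then dual-emission beta-lactamase read at 405 nm excitation.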

[6] = target: Glucocorticoid receptor (Homo sapiens) (UniProt P04150); test: GR-EFC Redistribution (AID 451; calls by dose curve; note: potency is the fitted concentration of half-maximal effect); settings: CHO-K1 GR-EFC translocation, beta-gal luminescence, 2 h
Procedure, shortened: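 CHO-K1 cells expressing nuclear EA and GR-ED fragments of b-gal; compounds titrated up to 46 uM final, 2 h at 37 C. GR nuclear translocation read as complemented b-gal luminescence after 1 h RT detection.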

[7] = target: Mitogen-activated protein kinase 10 (Mus musculus) (UniProt Q61831); test: JNK3 AlphaScreen Assay (AID 530); settings: JNK3 lysate, c-Jun phosphorylation; series mostly up to 57.1 µM;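 note: kinase came from lysate of stimulated human HepG2 cells; signal reports phosphorylation of biotinylated GST-cJun 1-79 at Ser73 with 10 µM ATP; % is set by controls: 0 for no effect and ±100 for the full control effect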
Procedure, shortened: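 qHTS format: compounds tested as titrations against IL-1beta/TNF-alpha-activated HepG2 lysate JNK3 with biotin-GST-cJun substrate and 10 uM ATP at room temperature. Loss of anti-phospho-cJun AlphaScreen signal indicates inhibition.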

[8] = target: 3',5'-cyclic-AMP phosphodiesterase 4B (Homo sapiens) (UniProt Q07343); test: qHTS Assay for Inhibitors of PDE-IV (AID 607; active = well fitted activation curve with a large enough effect in the main read-out, with a control signal flat, not every such curve was filed as active; note: % of control where 0% means no effect); settings: HEK293 ACTOne CNG channel cells, membrane potential fluorescence; series mostly up to 22.9 µM
Procedure, shortened: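 The readout is membrane depolarisation from a cAMP-sensing CNG channel, detected with a potential dye at ex 535/em 590. Cells were HEK293-derived (endogenous PDE-IV) at 1000 cells/well, titrated up to 22.9 uM final.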

[9] = target: Cytochrome P450 3A4 (Homo sapiens) (UniProt P08684); test: qHTS Assay for Activators of Cytochrome P450 3A4 (AID 885; active = well fitted curve in the direction sought with a large enough effect; an effect the other way counts as inactive or inconclusive; note: nearly all actives have a fitted effect of over 65% in size); settings: recombinant CYP3A4, Luciferin-PPXE luminescence, 60 min; series mostly up to 57.1 µM
Procedure, shortened: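 Steps: enzyme/substrate mix dispensed; compound added, 10 min RT; NADPH regeneration solution added, 60 min RT; luciferin detection buffer stops reaction; 20 min later luminescence measured.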

[10] = target: Cytochrome P450 2D6 (Homo sapiens) (UniProt P10635); test: qHTS Assay for Inhibitors and Substrates of Cytochrome P450 2D6 (AID 891; active = well fitted curve in the direction sought with a large enough effect; an effect the other way counts as inactive or inconclusive; note: nearly all actives have a fitted effect of over 60% in size; note: potency is the fitted concentration of half-maximal effect); settings: recombinant CYP2D6, luciferin-ME EGE luminescence; series mostly up to 57.1 µM
Procedure, shortened: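 Human CYP2D6 (5 nM) with 30 uM Luciferin-ME EGE (at Km) in 100 mM KPO4, compound preincubated 10 min, then NADPH regeneration system for 60 min at room temperature. Luciferin read by luminescence; normalized to 1.43 uM quinidine.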

[11] = qHTS Assay for Lipid Storage Modulators (AID 1519; calls by dose curve); settings: Drosophila S3 cells, BODIPY lipid droplet/cell ratio, laser cytometry, cells loaded with oleic acid; for activity change, negative = inhibition: at 57.5 µM (top of the series)
Procedure, shortened: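 Cells seeded at 5,000 per well were treated with compounds over a concentration series and loaded with oleic acid (400 uM, as added). Lipid droplet fluorescence (488 nm excitation, 500-530 nm channel) was read by laser-scanning cytometry and normalized to 20 uM Triacsin C.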

[12] = Primary qHTS for small molecule stabilizers of the endoplasmic reticulum resident proteome: Secreted ER Calcium Modulated Protein (SERCaMP) assay (AID 1508630; active = well fitted curve in the direction sought with a large enough effect; an effect the other way counts as inactive or inconclusive; note: % is set by controls: 0 for no effect and ±100 for the full control effect); settings: SH-SY5Y GLuc-SERCaMP (Gaussia luciferase released on ER calcium loss) secretion, thapsigargin, luminescence; series mostly up to 38.4 µM
Procedure, shortened: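 GLuc-SERCaMP-expressing SH-SY5Y cells, pretreated 16 h with compound, are challenged with thapsigargin to empty ER calcium stores; after 4 h, coelenterazine is added directly to the medium and luminescence is imaged.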

[13] = qHTS Assay for Identification of Small Molecule Agonists for Hypoxia Response Element Signaling Pathway (AID 914; active = well fitted activation curve with a large enough effect in the signal ratio, with a control signal flat, not every such curve was filed as active; the % refers to the signal ratio; note: % of control where 0% means no effect); settings: ME-180 HRE-bla reporter, beta-lactamase ratio, CoCl2, 17 h; activation: stronger effect = higher value
Procedure, shortened: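 ME-180 cells carrying an HRE-driven beta-lactamase reporter were treated with compounds in a titration series plus an EC50 level of CoCl2 for 17 h at 37 degrees Celsius; CCF4 readout as the 460nm/530nm ratio gave AC50 values.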

[14] = target: Cytochrome P450 2C19 (Homo sapiens) (UniProt P33261); test: qHTS Assay for Inhibitors and Substrates of Cytochrome P450 2C19 (AID 899; active = well fitted curve in the direction sought with a large enough effect; an effect the other way counts as inactive or inconclusive; note: nearly all actives have a fitted effect of over 60% in size; note: potency is the fitted concentration of half-maximal effect); settings: recombinant CYP2C19, luciferin-H EGE luminescence; series mostly up to 57.1 µM
Procedure, shortened: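 Luminescent read-out of luciferin formed from Luciferin-H EGE (10uM, equal to KM). Enzyme 5nM in 50mM KPO4; compound added, 10 min at 37C, then NADPH regenerating system for 60 min at 37C. Full inhibition defined by 57uM ketoconazole.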

[15] = measured here: cell count channel max response
[16] = measured here: lipid channel max response

Sequence of Cytochrome P450 3A4 (Homo sapiens) (P08684 whole entry, looked up): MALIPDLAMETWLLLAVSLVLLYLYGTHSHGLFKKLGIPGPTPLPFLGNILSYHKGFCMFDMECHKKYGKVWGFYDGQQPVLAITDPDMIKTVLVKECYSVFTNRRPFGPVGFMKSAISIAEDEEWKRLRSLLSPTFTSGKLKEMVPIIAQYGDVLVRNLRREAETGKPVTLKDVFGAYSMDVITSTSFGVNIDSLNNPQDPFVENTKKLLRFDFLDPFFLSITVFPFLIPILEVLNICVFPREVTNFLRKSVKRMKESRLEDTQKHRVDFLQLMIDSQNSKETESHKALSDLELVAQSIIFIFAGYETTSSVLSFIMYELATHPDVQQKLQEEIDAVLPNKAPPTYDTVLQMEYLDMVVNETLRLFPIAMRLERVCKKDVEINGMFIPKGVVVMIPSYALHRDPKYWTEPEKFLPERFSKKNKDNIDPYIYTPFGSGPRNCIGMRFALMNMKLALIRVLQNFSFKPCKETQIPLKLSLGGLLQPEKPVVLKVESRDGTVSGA
Sequence of 3',5'-cyclic-AMP phosphodiesterase 4B (Homo sapiens) (Q07343 whole entry, looked up): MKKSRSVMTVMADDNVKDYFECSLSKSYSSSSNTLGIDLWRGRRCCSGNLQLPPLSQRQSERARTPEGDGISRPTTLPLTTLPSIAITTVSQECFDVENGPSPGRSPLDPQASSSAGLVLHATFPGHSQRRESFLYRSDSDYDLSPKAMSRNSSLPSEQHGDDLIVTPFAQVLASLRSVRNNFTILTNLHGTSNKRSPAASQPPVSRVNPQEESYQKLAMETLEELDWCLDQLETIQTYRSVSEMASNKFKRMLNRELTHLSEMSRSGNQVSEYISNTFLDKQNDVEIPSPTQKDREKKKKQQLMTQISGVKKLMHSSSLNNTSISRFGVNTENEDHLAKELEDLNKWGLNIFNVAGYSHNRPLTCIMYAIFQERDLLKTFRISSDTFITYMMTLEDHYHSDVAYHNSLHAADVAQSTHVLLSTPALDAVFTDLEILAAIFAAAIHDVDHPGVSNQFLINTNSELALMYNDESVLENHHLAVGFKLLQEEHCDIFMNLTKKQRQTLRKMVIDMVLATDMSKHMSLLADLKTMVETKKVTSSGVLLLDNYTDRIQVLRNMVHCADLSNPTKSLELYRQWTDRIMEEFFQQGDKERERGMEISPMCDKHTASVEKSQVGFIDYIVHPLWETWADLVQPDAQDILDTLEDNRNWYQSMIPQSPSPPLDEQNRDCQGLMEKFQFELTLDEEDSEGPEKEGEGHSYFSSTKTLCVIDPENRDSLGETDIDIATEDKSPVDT
Sequence of Cytochrome P450 2C19 (Homo sapiens) (P33261 whole entry, looked up): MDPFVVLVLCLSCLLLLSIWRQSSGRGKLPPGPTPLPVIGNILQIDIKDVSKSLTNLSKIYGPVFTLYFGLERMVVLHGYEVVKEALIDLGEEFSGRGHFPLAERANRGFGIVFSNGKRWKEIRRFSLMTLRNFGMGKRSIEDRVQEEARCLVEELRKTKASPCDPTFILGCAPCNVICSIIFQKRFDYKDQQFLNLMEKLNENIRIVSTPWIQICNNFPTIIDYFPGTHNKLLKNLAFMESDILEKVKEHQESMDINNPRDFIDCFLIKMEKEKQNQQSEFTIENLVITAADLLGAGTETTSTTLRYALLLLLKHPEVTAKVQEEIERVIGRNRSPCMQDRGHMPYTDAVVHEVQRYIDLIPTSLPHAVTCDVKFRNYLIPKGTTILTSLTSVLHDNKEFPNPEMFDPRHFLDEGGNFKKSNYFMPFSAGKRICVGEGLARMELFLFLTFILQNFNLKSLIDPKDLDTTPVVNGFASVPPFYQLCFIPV
Sequence of Cytochrome P450 1A2 (Homo sapiens) (P05177 whole entry, looked up): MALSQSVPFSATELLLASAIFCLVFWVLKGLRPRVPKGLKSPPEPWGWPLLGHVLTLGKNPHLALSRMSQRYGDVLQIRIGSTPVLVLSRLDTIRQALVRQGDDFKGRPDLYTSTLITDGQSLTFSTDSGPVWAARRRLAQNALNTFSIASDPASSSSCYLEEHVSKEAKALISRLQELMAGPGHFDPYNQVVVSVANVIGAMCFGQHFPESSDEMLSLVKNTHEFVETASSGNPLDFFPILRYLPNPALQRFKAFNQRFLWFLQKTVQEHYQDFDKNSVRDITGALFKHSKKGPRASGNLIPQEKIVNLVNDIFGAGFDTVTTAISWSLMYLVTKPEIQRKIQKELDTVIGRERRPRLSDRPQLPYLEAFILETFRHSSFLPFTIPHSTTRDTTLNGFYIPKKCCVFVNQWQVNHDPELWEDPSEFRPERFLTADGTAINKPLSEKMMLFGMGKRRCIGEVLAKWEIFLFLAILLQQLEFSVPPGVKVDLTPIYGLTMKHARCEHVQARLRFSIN
Sequence of Lysosomal acid glucosylceramidase (Homo sapiens) (P04062 whole entry, looked up): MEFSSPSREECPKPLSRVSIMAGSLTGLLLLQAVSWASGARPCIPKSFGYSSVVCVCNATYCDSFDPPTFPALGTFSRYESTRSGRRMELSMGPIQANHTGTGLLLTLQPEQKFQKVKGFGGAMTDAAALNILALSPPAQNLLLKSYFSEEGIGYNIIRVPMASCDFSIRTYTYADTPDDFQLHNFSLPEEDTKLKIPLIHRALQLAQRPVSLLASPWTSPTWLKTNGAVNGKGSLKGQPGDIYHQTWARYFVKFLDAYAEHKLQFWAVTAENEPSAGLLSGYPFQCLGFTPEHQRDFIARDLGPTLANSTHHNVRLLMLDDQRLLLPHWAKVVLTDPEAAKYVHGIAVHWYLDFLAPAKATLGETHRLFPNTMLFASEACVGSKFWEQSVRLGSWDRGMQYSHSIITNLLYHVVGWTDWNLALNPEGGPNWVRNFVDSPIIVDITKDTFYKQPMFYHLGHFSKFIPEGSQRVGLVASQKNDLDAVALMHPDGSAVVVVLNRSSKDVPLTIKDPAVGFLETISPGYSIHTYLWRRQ
Sequence of Cytochrome P450 2D6 (Homo sapiens) (P10635 whole entry, looked up): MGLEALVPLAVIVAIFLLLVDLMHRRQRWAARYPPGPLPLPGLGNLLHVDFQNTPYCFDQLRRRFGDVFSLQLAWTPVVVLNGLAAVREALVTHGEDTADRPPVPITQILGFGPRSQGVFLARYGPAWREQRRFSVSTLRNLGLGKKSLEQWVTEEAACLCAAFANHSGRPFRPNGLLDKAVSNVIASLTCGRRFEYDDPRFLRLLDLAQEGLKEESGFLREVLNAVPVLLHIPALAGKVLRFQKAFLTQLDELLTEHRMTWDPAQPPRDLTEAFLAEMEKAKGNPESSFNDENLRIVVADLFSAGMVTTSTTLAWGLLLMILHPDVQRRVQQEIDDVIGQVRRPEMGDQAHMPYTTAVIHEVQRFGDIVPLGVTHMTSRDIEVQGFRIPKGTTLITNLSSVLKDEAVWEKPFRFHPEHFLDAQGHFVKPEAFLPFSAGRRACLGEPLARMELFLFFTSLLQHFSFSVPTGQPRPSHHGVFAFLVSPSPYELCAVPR
Sequence of Glucocorticoid receptor (Homo sapiens) (P04150 whole entry, looked up, the tested form may be a part): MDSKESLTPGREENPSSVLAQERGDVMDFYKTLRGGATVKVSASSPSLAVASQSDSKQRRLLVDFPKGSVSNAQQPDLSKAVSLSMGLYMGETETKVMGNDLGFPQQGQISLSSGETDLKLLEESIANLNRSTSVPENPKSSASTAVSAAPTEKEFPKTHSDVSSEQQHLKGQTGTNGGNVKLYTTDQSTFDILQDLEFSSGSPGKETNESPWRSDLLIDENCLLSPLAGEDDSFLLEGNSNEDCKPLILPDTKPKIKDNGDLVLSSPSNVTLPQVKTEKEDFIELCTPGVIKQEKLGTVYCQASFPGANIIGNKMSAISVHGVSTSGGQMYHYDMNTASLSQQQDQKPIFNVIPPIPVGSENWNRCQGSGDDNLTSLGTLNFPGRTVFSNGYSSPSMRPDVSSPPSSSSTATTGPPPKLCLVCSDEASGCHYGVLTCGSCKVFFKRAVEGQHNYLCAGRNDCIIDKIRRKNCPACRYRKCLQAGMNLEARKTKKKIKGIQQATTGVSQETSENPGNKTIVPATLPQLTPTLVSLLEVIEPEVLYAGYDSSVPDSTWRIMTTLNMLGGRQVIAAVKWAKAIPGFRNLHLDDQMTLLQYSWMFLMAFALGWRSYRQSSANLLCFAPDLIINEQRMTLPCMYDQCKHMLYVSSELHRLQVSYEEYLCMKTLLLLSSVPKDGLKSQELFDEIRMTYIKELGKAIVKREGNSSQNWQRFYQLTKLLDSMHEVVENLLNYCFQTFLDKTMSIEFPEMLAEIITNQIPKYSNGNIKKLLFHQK

CC(=O)N1CCC2(CCCN(C(c3ccccc3)c3ccccc3)C2)CC1
12.6%: max response [11, 16]
3.3%: max response [11, 15]
active: Potency [3] 15.8 µM | Potency [10] 7.94 µM
inactive: Potency [1] > 11.4 µM | activity change, negative = inhibition [2] -12.2% | activity change, negative = inhibition [4] 28.1% | activity, negative = inhibition [5] 17.6% | Potency [6] > 46 µM | outcome [7] | Potency [8] | Potency [9] | activity change, negative = inhibition [11] 6.41% | Potency [12]

O=C(c1csnn1)N1CCC2(CC1)CCN(c1ccccc1)CC2
1.9%: max response [11, 15]
inactive: Potency [1] > 11.4 µM | activity change, negative = inhibition [2] -9.9% | activity change, negative = inhibition [4] 25.1% | activity, negative = inhibition [5] 1.19% | Potency [6] > 46 µM | outcome [7] | Potency [8] | activation [13] -15.4% | activity change, negative = inhibition [11] 4.25% | Potency [12]
6.57%: max response [11, 16]
active: Potency [3] 15.8 µM

CS(=O)(=O)N1CCC[C@@]2(CCN(c3ccccc3)C2)C1
-14%: max response [11, 16]
2%: max response [11, 15]
inactive: Potency [1] > 11.4 µM | activity change, negative = inhibition [2] -11.3% | activity change, negative = inhibition [4] -3.01% | activity, negative = inhibition [5] -2.15% | Potency [6] > 46 µM | outcome [7] | Potency [8] | Potency [9] | activity change, negative = inhibition [11] -16.2% | Potency [12]
active: Potency [3] 31.6 µM | Potency [14] 3.16 µM

COC(=O)N1CCC[C@@]2(CCN(C(c3ccccc3)c3ccccc3)C2)C1
6.34%: max response [11, 15]
inactive: Potency [1] > 11.4 µM | activity change, negative = inhibition [2] -2.49% | activity change, negative = inhibition [4] -6.57% | activity, negative = inhibition [5] 3.94% | Potency [6] > 46 µM | outcome [7] | activity change, negative = inhibition [11] -5.11% | Potency [12]
4.63%: max response [11, 16]
active: Potency [3] 12.6 µM | Potency [10] 2 µM

COCC(=O)N1CCC2(CCCN(C(=O)Nc3ccc(OC)cc3)C2)CC1
inactive: Potency [1] > 11.4 µM | activity change, negative = inhibition [2] -3.98% | Potency [3] | activity change, negative = inhibition [4] 13.5% | activity, negative = inhibition [5] -3.45% | Potency [6] > 46 µM | outcome [7] | Potency [8] | Potency [9] | Potency [14] | activity change, negative = inhibition [11] 5.43% | Potency [12]
18.7%: max response [11, 16]
13.8%: max response [11, 15]

O=C(c1ccco1)N1CCC[C@@]2(CCN(c3ccccc3)C2)C1
active: Potency [3] 7.94 µM | Potency [14] 5.01 µM
4.34%: max response [11, 16]
11.4%: max response [11, 15]
inactive: Potency [1] > 11.4 µM | activity change, negative = inhibition [2] -8.72% | activity change, negative = inhibition [4] -13.1% | activity, negative = inhibition [5] -4.84% | Potency [6] > 46 µM | outcome [7] | Potency [8] | Potency [9] | activity change, negative = inhibition [11] -7.59% | Potency [12]

CC(C)NC(=O)N1CC2(CCN(C(=O)c3ccco3)CC2)C1
inactive: Potency [1] > 11.4 µM | activity change, negative = inhibition [2] -14.7% | Potency [3] | activity change, negative = inhibition [4] 16.4% | activity, negative = inhibition [5] -2.76% | Potency [6] > 46 µM | outcome [7] | Potency [8] | activation [13] 0.544% | activity change, negative = inhibition [11] -0.739% | Potency [12]
-15.7%: max response [11, 15]
-15.1%: max response [11, 16]

CC(C)CN1CC[C@@]2(CCCN(S(=O)(=O)c3ccccc3)C2)C1
9.28%: max response [11, 16]
active: Potency [3] 25.1 µM | Potency [10] 0.501 µM
1.96%: max response [11, 15]
inactive: Potency [1] > 11.4 µM | activity change, negative = inhibition [2] 1.83% | activity change, negative = inhibition [4] -7.95% | activity, negative = inhibition [5] -0.418% | Potency [6] > 46 µM | outcome [7] | Potency [8] | Potency [9] | activity change, negative = inhibition [11] 4.19% | Potency [12]

CC(C)CN1CC[C@@]2(CCCN(C(=O)c3cnccn3)C2)C1
15.7%: max response [11, 15]
inactive: Potency [1] > 11.4 µM | activity change, negative = inhibition [2] 6.22% | Potency [3] | activity change, negative = inhibition [4] 13.6% | activity, negative = inhibition [5] 4.96% | Potency [6] > 46 µM | outcome [7] | Potency [8] | Potency [9] | activation [13] -0.465% | activity change, negative = inhibition [11] 3.32% | Potency [12]
22.3%: max response [11, 16]

COc1ccccc1CN1CC[C@@]2(CCCN(C(C)=O)C2)C1
active: Potency [10] 3.16 µM
-2.53%: max response [11, 15]
-1%: max response [11, 16]
inactive: Potency [1] > 11.4 µM | activity change, negative = inhibition [2] -19% | Potency [3] | activity change, negative = inhibition [4] 19.3% | activity, negative = inhibition [5] 1.39% | Potency [6] > 46 µM | outcome [7] | Potency [8] | activity change, negative = inhibition [11] 0.807% | Potency [12]

CC(C)NC(=O)N1CCCC2(CCN(C(=O)c3cccc(F)c3)CC2)C1
20.4%: max response [11, 15]
27.6%: max response [11, 16]
inactive: Potency [1] > 11.4 µM | activity change, negative = inhibition [2] -13.6% | Potency [3] | activity change, negative = inhibition [4] -16.5% | activity, negative = inhibition [5] -2.81% | Potency [6] > 46 µM | outcome [7] | Potency [8] | Potency [9] | Potency [10] | Potency [14] | activity change, negative = inhibition [11] 3.5% | Potency [12]

COc1ccc(NC(=O)N2CCCC3(CCNCC3)C2)cc1
0.941%: max response [11, 16]
-5.9%: max response [11, 15]
inactive: Potency [1] > 11.4 µM | activity change, negative = inhibition [2] -1.83% | Potency [3] | activity change, negative = inhibition [4] 1.68% | activity, negative = inhibition [5] 5.73% | Potency [6] > 46 µM | outcome [7] | Potency [8] | Potency [9] | Potency [14] | activity change, negative = inhibition [11] 4.28% | Potency [12]

N#Cc1ccc(CN2CCCC3(CCN(C(=O)c4cccc(F)c4)CC3)C2)cc1
active: activity change, negative = inhibition [4] -65.7%
15%: max response [11, 15]
19.8%: max response [11, 16]
inactive: Potency [1] > 11.4 µM | activity change, negative = inhibition [2] 19.4% | Potency [3] | activity, negative = inhibition [5] -5.26% | Potency [6] > 46 µM | outcome [7] | Potency [8] | Potency [9] | activation [13] -15.7% | activity change, negative = inhibition [11] 2.12% | Potency [12]
